# Screening data deposited in PubChem BioAssay by National Center for Advancing Translational Sciences (NCATS).
# NPC1 promoter act: qHTS Assay for NPC1 Promoter Activators; Huh7 NPC1 promoter luciferase reporter, 24 h; Potency, µM (doses to about 9.22 µM), for the others: at the top dose activation, actives largely listed as activators; 320,000 compounds, 2.4% hits; note: % of control where 0% means no effect; nearly all actives have a fitted effect of over 60% in size
#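 Huh7 cells stably carrying NPC1 promoter–luciferase, plated in Opti-MEM with 10% FBS for 2 h, were exposed to compound in DMSO for 24 h at 37 °C; luciferase reagent was added for 10 min and luminescence read.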
# SMN2 splice enh: qHTS Assay for Enhancers of SMN2 Splice Variant Expression; 210,000 compounds, 2.8% hits; Potency, µM (titrated, usually from 46.1 µM), for the others: at the highest dose activity change, positive = activation, most hits filed as activators; HEK293 SMN2-luciferase splicing reporter, luminescence, 30-36 h; note: % of control where 0% means no effect; nearly all actives have a fitted effect of over 55% in size
#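 qHTS luciferase splicing reporter: luminescence rises when SMN2 exon 7 is included in transfected HEK293 cells. Compound exposure lasted 30-36 h at 37C, with 4.5 mM final sodium butyrate as control, followed by a ONE-Glo read.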
# FLuc counter: qHTS profiling assay for firefly luciferase inhibitor/activator using purifed enzyme and Km concentrations of substrates (counterscreen for miR-21 project); Potency, µM (top dose mostly 57.5 µM), without a hit: at the top dose activity change, negative = inhibition, usual class: inhibitors; purified FLuc, Km substrates, luminescence inhibition; 360,000 compounds, 6.9% hits; AID 588342, 2011; Luciferin 4-monooxygenase (Photinus pyralis), P08659;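 note: plate controls were vehicle for no effect and reference inhibitor for full effect; nearly all actives have a fitted effect of over 55% in size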
# Target sequence (P08659 whole entry, looked up): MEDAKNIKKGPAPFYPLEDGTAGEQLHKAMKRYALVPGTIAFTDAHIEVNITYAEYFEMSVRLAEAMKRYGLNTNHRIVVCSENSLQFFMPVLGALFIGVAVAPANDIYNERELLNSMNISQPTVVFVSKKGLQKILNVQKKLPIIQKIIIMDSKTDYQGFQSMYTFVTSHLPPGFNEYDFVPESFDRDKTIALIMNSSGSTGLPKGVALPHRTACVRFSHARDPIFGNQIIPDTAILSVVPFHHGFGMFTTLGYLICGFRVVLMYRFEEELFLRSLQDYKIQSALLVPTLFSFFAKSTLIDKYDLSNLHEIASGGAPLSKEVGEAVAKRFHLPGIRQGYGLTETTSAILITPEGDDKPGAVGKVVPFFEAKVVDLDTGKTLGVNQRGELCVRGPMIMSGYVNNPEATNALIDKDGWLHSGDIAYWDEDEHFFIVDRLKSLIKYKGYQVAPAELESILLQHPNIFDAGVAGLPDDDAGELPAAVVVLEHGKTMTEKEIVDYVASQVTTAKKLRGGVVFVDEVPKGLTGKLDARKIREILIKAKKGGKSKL
#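 Biochemical qHTS of compounds, final roughly 60 µM downward over six points, against 10 nM purified firefly luciferase using Km concentrations of substrates (10 uM D-luciferin, 10 uM ATP) in Tris acetate pH 7.5 buffer; luminescence output.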
# Rab9 prom act: qHTS Assay for Rab9 Promoter Activators; Huh7 Rab9 promoter-luciferase reporter, luminescence, 24 h; Potency, µM (top dose mostly 9.22 µM), for the others: at the top dose activation, negative = inhibition, hits mostly activators; 320,000 compounds, 2.8% hits; AID 485297, 2010; note: % of control where 0% means no effect; nearly all actives have a fitted effect of over 60% in size
#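 Huh7 cells stably carrying a Rab9 promoter-luciferase reporter, 1500 cells per well in OP-MEM I with 10% FBS, treated with compound 24 hours at 37C. Luciferase activity read by luminescence after 10 minutes with Amplite reagent.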
# ELG1 DNA repair: qHTS screen for small molecules that inhibit ELG1-dependent DNA repair in human embryonic kidney (HEK293T) cells expressing luciferase-tagged ELG1; HEK293T ELG1-luciferase reporter, luminescence, 16 h; DNA damage induced by 5-fluorouridine; Potency, µM (titrated, usually from 46.1 µM), without a hit: top-dose activity change, negative = inhibition, actives largely listed as inhibitors; 330,000 compounds, 2.3% hits; AID 504467, 2011; note: % is set by controls: 0 for no effect and ±100 for the full control effect; nearly all actives have a fitted effect of over 55% in size
#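 Cells (2,000 per well) received 5-fluorouridine plus test compound or DMSO and were incubated 16 hr at 37 °C, 5% CO2. Luciferase activity was read by luminescence 30 min after ONE-Glo addition; signal suppression marked inhibition of damage-induced ELG1 function.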
# ELG1 genotoxic: qHTS screen for small molecules that induce genotoxicity in human embryonic kidney (HEK293T) cells expressing luciferase-tagged ELG1 | HEK293T ELG1-luciferase reporter, luminescence, 16 h | 330,000 compounds, 1.3% hits | Potency, µM (doses to about 46 µM), for inactives: at the top dose activity change, positive = activation, hits mostly activators; note: % of control where 0% means no effect; nearly all actives have a fitted effect of over 60% in size
#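 Reporter readout depends on ELG1 protein level, which increases with genetic stress. After 16 hr compound exposure at 37 °C, luciferase activity was quantified using ONE-Glo.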
# Active calls of the source: *; ? = inconclusive; . = no result given; [ ] = remark or other dose. An excerpt weighted towards active compounds, which were near 9.2% of everything screened. Calls come from the whole dose curve; as a rule, active = well fitted curve in the direction sought with a large enough effect; inconclusive = small, poorly fitted or top-dose-only effect, or another doubt; inactive = no such curve, though single readings can be large; an effect the other way counts as inactive or inconclusive. Potency is the fitted concentration of half-maximal effect.
SMILES,NPC1 promoter act,SMN2 splice enh,FLuc counter,Rab9 prom act,ELG1 DNA repair,ELG1 genotoxic
Cc1csc(=NC(=O)c2ccccc2)n1Cc1ccco1,13%,-26%,?,17%,?,1%
COc1ccc(O)c(/C=N/Nc2nc(Nc3ccccc3)nc(-n3nc(C)cc3C)n2)c1,10%,-22%,9.5µM*,-5%,2.6µM*,-10%
O=C1C(C2=NC(C(=O)O)C3C(=O)N(c4ccc(Cl)cc4)C(=O)C23)=C(O)c2ccccc21 (stereo not given),-4%,-3%,6.7µM*,10%,9%,3%
CCCCN(CCCC)CCNC(=O)Cn1nc(C)n2c(cc3sccc32)c1=O,.,-1%,-6%,.,.,.
COc1ccc(S(=O)(=O)N2CCCCC2)cc1NC(=O)CSc1ncnc2ccccc12,-10%,-45%,8.5µM*,-47%,?,-6%
Cc1csc(NC(=O)c2cccs2)n1,?,11µM*,?,?,?,?
COc1ccccc1OCC(=O)NNC(=O)C1CCN(c2ncnc3sc(C)c(C)c23)CC1,-4%,.,3%,-1%,?,-8%
CCOc1ccc2ccccc2c1C(=O)NCC(c1ccc(N(C)C)cc1)N(C)C (stereo not given),-6%,.,1%,1%,2%,-6%
COc1cc(/C=N/OCC(=O)NC2CCCCC2C)ccc1OCc1ccc(Cl)cc1 (stereo not given),?,?,6.7µM*,2.8µM*,?,18µM*
COc1ccc(-n2c(CC3C(=O)N(C)c4ccc(C)cc43)nc3ccccc3c2=O)cc1 (stereo not given),.,4%,-3%,.,.,.
COc1cccc(NC(=O)c2ccccc2Br)c1,4µM*,.,15µM*,3.5µM*,?,?
CN(C)c1ncc(C(=O)NCc2ccccc2Cl)cn1,.,.,0%,.,.,.
CNS(=O)(=O)c1cccc(C(=O)OCC(=O)/C=C2/N(C)c3ccccc3C2(C)C)c1,-1%,-19%,8%,-2%,?,-2%
COc1ccc(-n2c(=O)c3c4c(sc3n(Cc3cc(C)ccc3C)c2=O)CN(C(C)=O)CC4)c(OC)c1,.,18%,-7%,.,.,.
CCN(CC)c1ccc2cc(C=O)c(=O)oc2c1,.,-3%,-18%,.,.,.
CN1CCN(c2ccc(NC(=O)c3ccc(-c4cccc([N+](=O)[O-])c4)o3)cc2)CC1,12%,-5%,15µM*,8%,?,3%
Cc1ccc(Nc2nnc(-c3ccc(N4CCOCC4)c([N+](=O)[O-])c3)c3ccccc23)cc1,-4%,-13%,-1%,-2%,?,-5%
Cc1nc2ccc(NC(=O)c3ccc(=O)[nH]c3)cc2s1,-1%,.,-6%,-1%,?,12%
COc1ccc2[nH]c3c(=O)n(CCCC(=O)NC4CCCCC4C)c(=S)[nH]c3c2c1 (stereo not given),-4%,.,2%,-5%,24%,6%
CCC(C)NC(=O)CNC(=O)c1nn(-c2ccc(OC)c(Cl)c2)c(=O)c2ccccc12 (stereo not given),-3%,.,-11%,-4%,?,-6%
O=C(Nc1cccc(-c2nc3ccccc3[nH]2)c1)c1cccc(NC(=O)c2ccco2)c1,19%,-90%,?,1%,?,-23%
Cc1cc(-c2nnco2)c(C)n1-c1ccccc1,?,?,12µM*,?,?,11µM*
COc1ccc(S(=O)(=O)N2CCC(C(=O)Nc3ccccc3C)CC2)c2cccnc12,9%,-6%,-2%,15%,18µM*,-12%
CCOc1ccccc1N=Nc1c(C)[nH]n(C(N)=S)c1=O,16%,.,1%,2%,-7%,-10%
Cc1ccc(-c2nnc(Nc3ccc(C(=O)N(C)C)cc3)c3ccccc23)cc1S(=O)(=O)NC(C)(C)CO,5%,.,21µM*,15%,8%,3%
SMILES,NPC1 promoter act,SMN2 splice enh,FLuc counter,Rab9 prom act,ELG1 DNA repair,ELG1 genotoxic
Cc1cccc(NC(=S)N(CCN(C)C)Cc2cc3cccc(C)c3[nH]c2=O)c1,-4%,-11%,-2%,-6%,13µM*,-2%
COc1ccc(-c2nc3cc(C(C)C)ccc3o2)cc1NC(=O)c1ccccc1[N+](=O)[O-],.,-1%,2.7µM*,.,.,.
CCOc1ccc(NC(=O)CN2C(=O)CSC(C)C2=O)cc1 (stereo not given),-1%,9%,17µM*,-2%,-18%,-2%
COc1ccc(N(CC(=O)Nc2cccc(N(C)S(C)(=O)=O)c2)S(=O)(=O)c2ccccc2)cc1Cl,-2%,.,-5%,0%,8.2µM*,-11%
O=C(c1cc(-c2cccs2)on1)N1CCOCC1,2.8µM*,?,19µM*,?,?,?
COc1ccc(C(=O)CSc2nnc(CNC(=O)c3ccc(S(=O)(=O)N(C)C)cc3)o2)cc1,-5%,.,-17%,2%,-25%,-9%
CCN(CC)S(=O)(=O)c1ccc2c(c1)nc(CCC(=O)Nc1ccc(N3CCOCC3)cc1)n2C,0%,9%,17µM*,1%,-7%,-1%
Cn1c(=O)c2c(SCC(=O)NCc3ccco3)nc(-c3ccccc3F)nc2n(C)c1=O,.,.,-2%,.,.,.
COc1ccc(C2C(C(N)=O)=C(C)Nc3nc(CCCO)nn32)c(OC)c1 (stereo not given),.,7%,4%,.,.,.
CCc1c(C)nc(N)n2c(SCC(=O)Nc3ccccc3)nnc12,0%,-6%,3%,0%,-4%,-2%
CC(C)COc1ccc(C(=O)NCC2(N3CCN(C)CC3)CCCCC2)cc1,.,.,-2%,.,.,.
Cc1cccc(COc2ccccc2C(=O)OCC(=O)N(C)c2c(N)n(Cc3ccccc3)c(=O)[nH]c2=O)c1,-4%,.,-18%,16%,21µM*,-12%
COCCCNC(=S)NNC(=O)c1cc(C2CC2)nc2ccccc12,-1%,.,12µM*,-4%,-2%,2%
Fc1ccccc1Nc1nc(N2CCOCC2)nc(N2CCOCC2)n1,1%,.,0%,-1%,5.8µM*,-6%
COc1ccc(/C=C/c2nnc(NC(=O)C(C)(C)C)s2)cc1,22%,.,8.5µM*,19%,6%,2%
CC(=O)NS(=O)(=O)c1ccc(NC(=O)CCC(=O)Oc2ccc(C)cc2)cc1,-3%,.,-2%,-1%,19%,0%
C=CCOc1c(/C=N\NC(N)=O)cccc1OC,-9%,.,-1%,0%,0%,1%
COc1cc(CNC(=O)c2cc(C(=O)NCc3cc(OC)cc(OC)c3)n(C)n2)cc(OC)c1,-2%,.,1%,-2%,21µM*,1%
CC(C)(C)CC(=O)Nc1nnc(CCc2ccccc2)s1,3.2µM*,.,?,3.2µM*,?,?
CN(C)CCNC(=O)c1c(CSc2ccccc2)noc1C(=O)NCc1ccccc1,-3%,.,1%,-3%,18%,6%
O=C(CC(=O)c1ccccc1)Nc1ccccn1,2.5µM*,.,11µM*,1.8µM*,?,15µM*
